PubChem BioAssay (NCATS)
Several values for one entry are separate records, joined by “and”; a condition that tells them apart may be missing. Equal values may be shown once. Records with an inconclusive call do not appear. A call without a number means that no potency is given here. Activity calls are given as the source filed them. Unless noted, calls come from the whole dose curve; as a rule, active = well fitted curve in the direction sought with a large enough effect; inconclusive = small, poorly fitted or top-dose-only effect, or another doubt; inactive = no such curve, though single readings can be large; an effect the other way counts as inactive or inconclusive.

Columns and labels:
[1] = Primary qHTS for inhibitors of nuclear receptor binding SET domain protein 2 (NSD2) in an RCH-ACV wild type WT cells (2C) (AID 1645877); note: nearly all actives have a fitted effect of over 70% in size; note: potency is the fitted concentration of half-maximal effect
[2] = NCATS anti-infectives library activity on HEK293 viability as a counter-qHTS vs the C. elegans viability qHTS (AID 1745854); note: potency is the fitted concentration of half-maximal effect
Method in brief: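 Cytotoxicity counter-screen to a worm viability qHTS: CellTiter-Glo luminescence read 10 min after reagent addition. Compounds (final up to 41.7 uM, a 1:5 dilution series) incubated 24 hr at 37C with 1,500 HEK293 cells per well; digitonin control.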

[3] = target: Glutathione peroxidase 1 (Homo sapiens) (UniProt P07203); assay: Primary qHTS Assay for Inhibitors of Recombinant Selenoprotein Glutathione Peroxidase 1 (GPX1) (AID 1845191); note: nearly all actives have a fitted effect of over 65% in size; note: potency is the fitted concentration of half-maximal effect
Method in brief: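 GR-coupled readout: NADPH consumption tracked by fluorescence, ex 340/em 450 nm, at t=0 and after 15 min at RT. Final mix 10 nM GPX1, 1 mM GSH, 0.5 mM CHP, 0.5 mM NADPH, 100 nM GR, 0.01% BSA, following 30 min enzyme–compound preincubation.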

[4] = target: Phospholipid hydroperoxide glutathione peroxidase GPX4 (Homo sapiens) (UniProt P36969); assay: Primary qHTS Assay for Inhibitors of Recombinant Selenoprotein Glutathione Peroxidase 4 (GPX4) (AID 1845192); note: nearly all actives have a fitted effect of over 65% in size; note: potency is the fitted concentration of half-maximal effect
Method in brief: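 Steps: GPX4 plus compound, 30 min RT; add GR/GSH/NADPH master mix; start with cumene hydroperoxide; read 340/450 nm fluorescence at 0 and 15 min. Finals were 200 nM GPX4, 1 mM GSH, 0.5 mM CHP, 0.5 mM NADPH, 100 nM GR.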

[5] = target: Catechol O-methyltransferase (Homo sapiens) (UniProt P21964); assay: Confirmatory Screen for Target Class Profiling of Small Molecule Inhibitors of Methyltransferases (AID 1745852; calls by dose curve; note: potency is the fitted concentration of half-maximal effect); conditions: MTase-Glo luminescence, SAH detection, recombinant enzyme; measured here: COMT max response; stronger effect = lower value
[6] = target: Guanidinoacetate N-methyltransferase (Homo sapiens) (UniProt Q14353); assay: as above; conditions: MTase-Glo luminescence, SAH detection, recombinant enzyme
[7] = target: Nicotinamide N-methyltransferase (Homo sapiens) (UniProt P40261); assay: as above; conditions: MTase-Glo luminescence, SAH detection, recombinant enzyme; measured here: NNMT max response; stronger effect = lower value
[8] = target: Phenylethanolamine N-methyltransferase (Homo sapiens) (UniProt P11086); assay: as above; conditions: MTase-Glo luminescence, SAH detection, recombinant enzyme; measured here: PNMT max response; stronger effect = lower value
[9] = Primary fluorescence-based thiol-reactive (MSTI) qHTS assay for identification of artifact compounds. (AID 1845221); note: nearly all actives have a fitted effect of over 65% in size; note: potency is the fitted concentration of half-maximal effect
Method in brief: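 A multi-concentration qHTS design tested compounds against 4 uM MSTI, pH 7.4 phosphate-buffered saline. Plates were protected from light for 1 h at room temperature before imaging fluorescence.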

[10] = system: Nanoluciferase (engineered Oplophorus gracilirostris luciferase); assay: Primary Nanoluciferase (NLuc) qHTS assay for identification of artifact compounds. (AID 1845222);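 note: NLuc secreted into diluted conditioned medium of S16 cells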
Method in brief: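 qHTS format, against NLuc in S16 cell-conditioned medium. Nano-Glo substrate 1:100 was added after 15 min at room temperature. Luminescence was taken after a further 5 min.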

[11] = Primary redox qHTS assay for identification of artifact compounds. (AID 1845223)
Method in brief: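 Redox-cycling detection via DTT (250 uM final) oxidation coupled to Amplex Red (25 uM)/HRP (250 mU/mL) in HBSS. 15 min preincubation plus 30 min after DTT, room temperature. Ex/Em 525/598 nm; 4-parameter Hill fit against DMSO and 10 uM DA3003.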

[12] = target: Luciferin 4-monooxygenase (Photinus pyralis) (UniProt P08659); assay: Primary firefly luciferase (FLuc) qHTS assay for identification of artifact compounds. (AID 1845220); note: nearly all actives have a fitted effect of over 60% in size
Method in brief: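 Titrated compounds were incubated 15 min at RT, protected from light, with luciferin and ATP at 10 uM; reaction started with 10 nM FLuc, luminescence imaged at 5 min, and concentration-response fitted by Hill equation.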

[13] = activity change, negative = inhibition: at 57.3 µM (top of the series) unless noted

Sequence of Catechol O-methyltransferase (Homo sapiens) (P21964 whole entry, looked up): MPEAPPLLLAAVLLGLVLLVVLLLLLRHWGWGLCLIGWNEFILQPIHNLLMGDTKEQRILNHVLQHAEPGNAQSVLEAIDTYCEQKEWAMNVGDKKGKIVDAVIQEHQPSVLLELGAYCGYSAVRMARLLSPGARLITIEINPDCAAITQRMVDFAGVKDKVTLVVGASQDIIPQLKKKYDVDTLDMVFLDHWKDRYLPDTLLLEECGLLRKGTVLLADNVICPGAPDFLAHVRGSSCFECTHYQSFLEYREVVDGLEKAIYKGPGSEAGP
Sequence of Phospholipid hydroperoxide glutathione peroxidase GPX4 (Homo sapiens) (P36969 whole entry, looked up): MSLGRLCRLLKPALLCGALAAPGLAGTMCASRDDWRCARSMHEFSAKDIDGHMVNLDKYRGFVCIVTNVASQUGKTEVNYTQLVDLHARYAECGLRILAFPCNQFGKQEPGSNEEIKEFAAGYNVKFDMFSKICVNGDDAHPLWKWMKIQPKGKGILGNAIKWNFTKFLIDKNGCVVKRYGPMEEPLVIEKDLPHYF
Sequence of Nicotinamide N-methyltransferase (Homo sapiens) (P40261 whole entry, looked up): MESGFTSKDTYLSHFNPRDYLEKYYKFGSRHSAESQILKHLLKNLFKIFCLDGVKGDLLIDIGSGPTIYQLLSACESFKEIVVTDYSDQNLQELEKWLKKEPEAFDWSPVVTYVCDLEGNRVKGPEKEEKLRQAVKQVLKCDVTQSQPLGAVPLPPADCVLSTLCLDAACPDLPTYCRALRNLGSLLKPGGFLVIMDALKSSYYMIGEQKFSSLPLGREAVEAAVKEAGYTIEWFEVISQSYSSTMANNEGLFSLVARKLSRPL
Sequence of Glutathione peroxidase 1 (Homo sapiens) (P07203 whole entry, looked up): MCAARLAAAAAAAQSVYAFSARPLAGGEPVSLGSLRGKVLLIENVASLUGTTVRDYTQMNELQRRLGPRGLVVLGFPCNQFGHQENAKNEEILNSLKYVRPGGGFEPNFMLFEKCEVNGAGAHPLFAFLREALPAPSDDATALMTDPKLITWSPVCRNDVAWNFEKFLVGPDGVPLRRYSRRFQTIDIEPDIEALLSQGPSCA
Sequence of Phenylethanolamine N-methyltransferase (Homo sapiens) (P11086 whole entry, looked up): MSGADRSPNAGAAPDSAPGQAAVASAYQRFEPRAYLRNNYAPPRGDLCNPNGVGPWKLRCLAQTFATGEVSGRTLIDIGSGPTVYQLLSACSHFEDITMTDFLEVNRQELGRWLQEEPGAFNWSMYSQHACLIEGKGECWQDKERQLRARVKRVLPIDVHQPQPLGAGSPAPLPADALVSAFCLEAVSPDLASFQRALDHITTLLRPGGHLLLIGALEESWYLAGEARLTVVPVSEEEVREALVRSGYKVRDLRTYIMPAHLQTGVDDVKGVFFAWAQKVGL

With Nc1ccn([C@@H]2CS[C@H](CO)O2)c(=O)n1 the Potency [1] was “inactive”, the Potency [2] was “inactive” and the Potency [3] was “inactive”. The Potency [4] was “inactive”.
For CC(C)(C)OC(=O)Nc1ccc(-c2cc(C(=O)NCCCCCCC(=O)NO)no2)cc1, the Potency [1] was 1.32 µM (active), the Potency [2] was “inactive” and the Potency [3] was “inactive”.
For CCn1cc(-c2ccnc3[nH]c(-c4cccc(CN(C)C)c4)cc23)c(-c2ccc(NC(=O)N(C)C)cc2)n1, the Potency [1] was 36.6 nM (active) and 37.2 nM (active), the activity [5] was -5.39% and -8.37% and the activity change, negative = inhibition ([6]; at 29.8 µM (top of the series)) was 2.9%. For the same compound, the activity change, negative = inhibition ([6]; at 57.3 µM (top of the series)) was -1.45%, the activity [7] was -7.11% and -33% and the activity [8] was -1.24% and -20%. The Potency [3] was “inactive”, the Potency [4] was “inactive” and the Potency [9] was “inactive”. For the same compound, the Potency [10] was “inactive” and the Potency [11] was “inactive”.
For CC(C)[C@H](C(=O)Nc1ccc(C(=O)NO)cc1)c1ccccc1, the Potency [1] was “inactive”, the Potency [2] was “inactive” and the Potency [3] was “inactive”. The Potency [4] was “inactive”.
For NC1(Cc2ccc(Cl)cc2)CCN(c2ncnc3[nH]ccc23)CC1, the Potency [1] was 8.33 µM (active), the activity [5] was -4.59% and the activity change, negative = inhibition [6, 13] was 0.429%. For the same compound, the activity [7] was -26.7%, the activity [8] was -31.7% and the Potency [3] was “inactive”. For the same compound, the Potency [4] was “inactive”, the Potency [12] was “inactive” and the Potency [9] was “inactive”. The Potency [10] was “inactive” and the Potency [11] was “inactive”.
In the case of Nc1nccc(Oc2ccc(NC(=O)c3c[nH]cc(-c4ccc(F)cc4)c3=O)cc2F)c1Cl, the Potency [1] is reported as 10.5 µM (active), the activity [5] is reported as -3.16% and the activity change, negative = inhibition [6, 13] is reported as -6.18%. For the same compound, the activity [7] was -55.9%, the activity [8] was -3% and the Potency [3] was “inactive”. The Potency [9] was “inactive”, the Potency [10] was “inactive” and the Potency [11] was “inactive”.
In the case of CC[C@@H]1C(=O)N(C)c2cnc(Nc3ccc(C(=O)NC4CCN(C)CC4)cc3OC)nc2N1C1CCCC1, the Potency [1] is reported as 0.0372 µM (active), the activity [5] is reported as -18.1% and the Potency [6, 13] is reported as 21.7 µM (active). The activity [7] was -45.4%, the activity [8] was -31.6% and the Potency [3] was “inactive”. For the same compound, the Potency [4] was “inactive”.
For COc1cccc2c(NCc3ccccc3)nc(-n3c(N)nc4ccccc43)nc12, the Potency [1] was 8.33 µM (active), the Potency [2] was 7.08 µM (active) and the Potency [3] was “inactive”. The Potency [4] was “inactive”, the Potency [12] was “inactive” and the Potency [10] was “inactive”. For the same compound, the Potency [11] was “inactive”.
With C=CC(=O)Nc1cccc(Oc2nc(Nc3ccc(N4CCN(C)CC4)cc3)ncc2Cl)c1 the Potency [1] was 649 nM (active) and 1.32 µM (active), the activity [5] was -18% and the Potency [6, 13] was 27.1 µM (active). For the same compound, the activity [7] was -51.9%, the activity [8] was -14.3% and the Potency [3] was “inactive”. For the same compound, the Potency [4] was “inactive”, the Potency [12] was “inactive” and the Potency [9] was 1.89 µM (active). The Potency [10] was “inactive”.
In the case of O=c1[nH]nc(Sc2ncc([N+](=O)[O-])s2)n1-c1ccc2c(c1)OCCO2, the Potency [1] is reported as 7.42 µM (active).
With C=CCn1c(=O)c2cnc(Nc3ccc(N4CCN(C)CC4)cc3)nc2n1-c1cccc(C(C)(C)O)n1 the Potency [1] was 230 nM (active) and 468 nM (active), the activity [5] was -20.7% and the activity change, negative = inhibition [6, 13] was -6.72%. For the same compound, the activity [7] was -8.48%, the activity [8] was -20.6% and the Potency [3] was “inactive”. The Potency [4] was “inactive”, the Potency [12] was “inactive” and the Potency [10] was “inactive”.
With CN(C)Cc1c(C(=O)NCCOc2ccc(C(=O)NO)cc2)oc2ccccc12 the Potency [1] was 515 nM (active) and 296 nM (active), the Potency [2] was “inactive” and the Potency [3] was “inactive”. For the same compound, the Potency [4] was “inactive”, the Potency [12] was “inactive” and the Potency [10] was “inactive”. For the same compound, the Potency [11] was “inactive”.
With CNC(=O)CN1CCC(Oc2cc3c(Nc4cccc(Cl)c4F)ncnc3cc2OC)CC1 the Potency [1] was 18.6 µM (active), the activity [5] was -36% and the Potency [6, 13] was 42.9 µM (active). For the same compound, the activity [7] was -23.1%, the activity [8] was -49.9% and the Potency [3] was “inactive”. The Potency [12] was “inactive”, the Potency [9] was “inactive” and the Potency [10] was “inactive”.
In the case of Cc1cc(Nc2cc(N3CCN(C)CC3)nc(Sc3ccc(NC(=O)C4CC4)cc3)n2)n[nH]1, the Potency [1] is reported as 0.0468 µM (active), the activity [5] is reported as -3.34% and the activity change, negative = inhibition [6, 13] is reported as -2.28%. The activity [7] was -2.46%, the activity [8] was -1.21% and the Potency [3] was “inactive”. For the same compound, the Potency [4] was “inactive”, the Potency [9] was “inactive” and the Potency [10] was “inactive”.
For O=C(O)c1ccc2c(c1)nc(Nc1cccc(Cl)c1)c1ccncc12, the Potency [1] was 3.65 µM (active), the activity [5] was -68.6% and the Potency [6, 13] was 27.1 µM (active). For the same compound, the activity [7] was -53.1%, the activity [8] was -66.6% and the Potency [3] was “inactive”. For the same compound, the Potency [4] was “inactive” and the Potency [12] was “inactive”.
With O=C(O)C1(Cc2cccc(Nc3nccs3)n2)CCC(Oc2cccc(Cl)c2F)CC1 (stereo unspecified) the Potency [1] was 2.58 µM (active) and 3.72 µM (active), the activity [5] was -35% and the Potency [6, 13] was 42.9 µM (active). The activity [7] was -34.5%, the activity [8] was -68.7% and the Potency [3] was “inactive”. The Potency [12] was “inactive”, the Potency [9] was “inactive” and the Potency [10] was “inactive”. For the same compound, the Potency [11] was “inactive”.
With NC(=O)c1cccc2cn(-c3ccc([C@@H]4CCCNC4)cc3)nc12 the Potency [1] was 2.9 µM (active) and 2.35 µM (active), the Potency [2] was “inactive” and the Potency [3] was 18.3 µM (active) and 22.7 µM (active). The Potency [4] was 16.1 µM (active), the Potency [9] was “inactive” and the Potency [10] was “inactive”. For the same compound, the Potency [11] was “inactive”.
